Laboratory results: PubChem BioAssay (NCI)
The panel holds about 79,000 compounds, 15% with a hit somewhere; the sample as a whole holds those more often. Cut-off read from the data, not from the text of the source: active = growth inhibition above about 70%; inactive = the rest.

Experiments:
[1] = NCI Yeast Anticancer Drug Screen. Data for the rad50 strain (AID 155);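 note: 0% = growth of vehicle-only cultures of the same strain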; conditions: S. cerevisiae rad50 strain growth inhibition; at 50.0 µM; hits give high values
Outline: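 Yeast carrying a defined DNA repair defect were exposed to test compounds, and growth was compared with vehicle-treated controls to give percent inhibition.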

[2] = NCI Yeast Anticancer Drug Screen. Data for the mec2-1 strain (AID 157); conditions: S. cerevisiae mec2-1 strain, at 50.0 µM, hits give high values
Outline: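 Test agents were screened against the mec2-1 yeast strain, with defined DNA repair or cell cycle alteration. Growth was scored as inhibition against vehicle-only controls.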

[3] = NCI Yeast Anticancer Drug Screen. Data for the sgs1 mgt1 strain (AID 161);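 note: 0% = growth of cultures given vehicle only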; conditions: S. cerevisiae sgs1 mgt1 strain, at 50.0 µM, hits give high values
Outline: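 Inhibition of yeast growth, normalised to vehicle-treated controls, is reported for a strain bearing genetic alterations in DNA damage repair.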

[4] = NCI Yeast Anticancer Drug Screen. Data for the cln2 rad14 strain (AID 165);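 note: 0% = growth equal to vehicle treated cultures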; conditions: S. cerevisiae cln2 rad14 strain, at 50.0 µM, hits give high values
Outline: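 Growth of compound-exposed yeast (cln2 rad14 genotype) measured and expressed as inhibition relative to vehicle.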

[5] = NCI Yeast Anticancer Drug Screen. Data for the bub3 strain (AID 167); conditions: S. cerevisiae bub3 mutant strain, at 50.0 µM, hits give high values
Outline: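 Compounds were applied to a genetically altered yeast strain carrying a cell-cycle control defect. Growth inhibition was scored against vehicle-treated controls.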

[6] = NCI Yeast Anticancer Drug Screen. Data for the mlh1 rad18 strain (AID 175); conditions: S. cerevisiae mlh1 rad18 strain growth inhibition; at 50.0 µM; hits give high values
Outline: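 In this whole-cell yeast screen, a strain with altered DNA damage repair is challenged with compound, and its growth is measured against matched vehicle-treated controls.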

Measured: growth inhibition

CSc1nc(NC2OC(CO)C(O)C(O)C2O)cc(=O)[nH]1 (stereo unspecified)
inactive: [1] 3.5% | [2] 4.2% | [3] 2.85% | [4] -9.8% | [5] 7.5% | [6] -2.9%

O=[N+]([O-])c1ccc(C2ON=C(c3ccccc3)N2C23CC4CC(CC(C4)C2)C3)cc1 (stereo unspecified)
inactive: [1] -12.6% | [2] -9% | [3] -6.1% | [4] 25.5% | [5] -6.5% | [6] -28.4%

Cc1cccc(N(CCOS(C)(=O)=O)CCOS(C)(=O)=O)c1
inactive: [1] -8.6% | [2] -2.2% | [3] 14% | [4] -47.4% | [5] -5.2% | [6] -10.9%

O=C1c2ccccc2-c2cc(Br)c(NC(=O)C3CCCCC3C(=O)O)cc21 (stereo unspecified)
inactive: [1] 0.2% | [2] 3.55% | [3] 20.6% | [4] 25.8% | [5] -1.2% | [6] 3.6%

CCOC(=O)Cc1ccc2c(c1)sc1nc(-c3ccc(OC)cc3)cn12
inactive: [1] 38.8% | [2] 19.5% | [3] 21.2% | [4] 32.3% | [5] 31.1% | [6] 18.6%

NC(=O)CCC(N)=O
inactive: [1] 22.6% | [2] 5.75% | [3] 5.25% | [4] -5.4% | [5] 17.1% | [6] 1.45%

COC(=O)c1sc2c(=O)c(C(=O)OC)c(C(=O)OC)sc2c(=O)c1C(=O)OC
inactive: [1] 23.1% | [2] 27.4% | [3] 54.3% | [4] -1.1% | [5] 50.9% | [6] 38.6%

CCCCCCC(=O)N1CC(C)OC(C)C1 (stereo unspecified)
inactive: [1] 0.6% | [2] -6.4% | [3] 2.4% | [4] 0.1% | [5] -14.7% | [6] 4.8%

COC(=O)c1cc(=O)c2ccc(Cl)cc2[nH]1
inactive: [1] -8.05% | [2] 4.05% | [3] -10.9% | [4] -14.6% | [5] -18.3% | [6] -25.3%

O=c1c2c(-c3ccccc3)onc2n(-c2ccccc2)c(=O)n1-c1ccccc1
inactive: [1] -20.4% | [2] 4.5% | [3] 13.2% | [4] -10.6% | [5] -4.2% | [6] 36.5%

c1ccc(-c2cc(CNc3nc4ccccc4s3)on2)cc1
inactive: [1] 19.9% | [2] 10.7% | [3] 9.1% | [4] 5.45% | [5] -4.55% | [6] 9.75%

Nc1nc(-c2ccc(-c3ccccc3)cc2)cc(=O)[nH]1
inactive: [1] 0.25% | [2] 27.6% | [3] -4.8% | [4] -8.25% | [5] 7.5% | [6] -25.8%

Cc1cccc2c(=O)[nH]c(=O)[nH]c12
inactive: [1] -14.2% | [2] -12.2% | [3] -2.15% | [4] -58.8% | [5] -4.4% | [6] -20.1%

COC(c1ccccc1)(c1ccccc1)c1cc(NS(=O)(=O)c2ccccc2)ccc1NS(=O)(=O)c1ccccc1
inactive: [1] 14.2% | [2] 3.9% | [3] 13% | [4] -17.1% | [5] -4.7% | [6] 8.05%

CN1CCC(CN)(c2ccccc2)CC1
inactive: [1] 14.1% | [2] 14.9% | [3] 0.35% | [4] -6.5% | [5] 9.7% | [6] 11.3%

CCOc1ccc(NC(=O)/C(CC(=O)c2sc(Nc3ccc(C)cc3)nc2C)=N\NC(N)=S)cc1
inactive: [1] -33.3% | [2] 3.15% | [3] 8.95% | [4] -49.6% | [5] -11.4% | [6] -35.5%

CCCCCCCCCCCCCCCCCCCOc1ccc(OCCCCCCCCCC)cc1
inactive: [1] 33.9% | [2] -2.05% | [3] 24.6% | [4] -10.4% | [5] 0.2% | [6] 7.15%

CSc1nc(N)c(C(N)=O)cc1C#N
inactive: [1] 5.45% | [2] 2.6% | [3] -5.4% | [4] -32.8% | [5] -16.6% | [6] 8.55%

CSc1c(C)c(C)nn1-c1ccccc1
inactive: [1] -8.35% | [2] -7.6% | [3] 9.45% | [4] -1.4% | [5] 1.35% | [6] -5.75%

COc1cnn(-c2ccccc2)c(=O)c1Cl
inactive: [1] -1.4% | [2] -7.35% | [3] -1.85% | [4] -3.7% | [5] 0.8% | [6] -13.9%

COc1ccc(Nc2nc(NNC(=O)Cc3ccccc3)nc(NNC(=O)c3ccncc3)n2)cc1
inactive: [1] 8.5% | [2] 20.1% | [3] 30.1% | [4] 19.2% | [5] 27.2% | [6] 30.4%
